Measured values: PubChem BioAssay (NCATS)
Values joined by “and” are separate entries in the source; they are usually repeats but may differ in a detail not shown here. Equal values may be shown once. Records with an inconclusive call do not appear. Where a structure was tested more than once in an assay, its records may differ in their call. Active and inactive are the calls of the source. Calls come from the whole dose curve; as a rule, active = well fitted curve in the direction sought with a large enough effect; inconclusive = small, poorly fitted or top-dose-only effect, or another doubt; inactive = no such curve, though single readings can be large; an effect the other way counts as inactive or inconclusive.

Columns and labels:
[1] = Viability qHTS for spleen associated tyrosine kinase inhibitor (SYKi) naive MV4-11 cells (AID 1963823); note: nearly all actives have a fitted effect of over 40% in size
Summary of the method: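 SYKi-naive MV4-11 AML cells, 500 per well, were exposed to library compounds for 72 hr at 37 C, 5% CO2. Viability was then read by CellTiter-Glo luminescence after 10 min at room temperature.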

[2] = Viability qHTS for spleen associated tyrosine kinase inhibitor (SYKi) drug resistant MV4-11 cells (AID 1963824); note: nearly all actives have a fitted effect of over 35% in size
Summary of the method: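 SYK inhibitor-resistant MV4-11 AML cells, 500 per well, added to predispensed compounds and incubated 72 hr at 37 C, 5% CO2. Viability measured by CellTiter-Glo luminescence after 10 min at room temperature.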

[3] = Quantitative highthroughput screen to assess conditional lethalithy of P12 Ichikawa cells grown in Human Plasma-Like Medium with dialyzed fetal bovine serum (HPLM+ds) (AID 1963879); conditions: Potency: viability; note: nearly all actives have a fitted effect of over 35% in size; for Viability: series mostly up to about 46 µM
Summary of the method: (§1)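 Each medium arm—HPLM with 10% dialyzed FBS, or RPMI1640 with 5 mM glucose and 10% untreated or dialyzed FBS—was screened against an 11-point, 3-fold compound titration for 48 h at 37 °C, with CellTiter-Glo luminescence as endpoint.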

[4] = Quantitative highthroughput screen to assess conditional lethalithy of P12 Ichikawa cells grown in RPMI1640 with untreated serum (RPMI+s) (AID 1963881); conditions: Potency: viability; note: nearly all actives have a fitted effect of over 35% in size;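 for Viability: series mostly up to about 46 µM; 100% = DMSO wells and 0% = empty wells without cells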
Summary of the method: as §1

[5] = Cellular viability qHTS for adrenocortical cancer (ACC) cell line SW-13 (AID 1963989); conditions: SW-13 ACC cells viability, CellTiter-Glo, 48 h; activity (max response): stronger effect = lower value; note: nearly all actives have a fitted effect of over 65% in size;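 for activity (max response): cells grown in serum-free medium with ITS supplement; % is set by controls: 0 for no effect and ±100 for the full control effect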
Summary of the method: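 Luminescent ATP read-out (CellTiter-Glo, 20 min at room temperature) measured metabolically competent SW-13 cells after 48 h compound treatment. Final concentrations spanned up to 46 uM; bortezomib served as positive control.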

[6] = Cellular viability qHTS for adrenocortical cancer (ACC) cell line NCI-H295R (AID 1963990); note: nearly all actives have a fitted effect of over 60% in size
Summary of the method: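 IC50 and maximal efficacy derive from four-parameter logistic modelling of titration curves, with reads scaled between DMSO-only wells (0%) and doxorubicin hydrochloride (100% inhibition). Compounds spanned up to 46 uM over 48 h.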

[7] = Quantitative highthroughput screen to assess conditional lethalithy of SEM cells grown in Human Plasma-Like Medium with dialyzed fetal bovine serum (HPLM+ds) (AID 1963882); note: nearly all actives have a fitted effect of over 35% in size; for Viability: series mostly up to about 46 µM
Summary of the method: as §1

[8] = Quantitative highthroughput screen to assess conditional lethalithy of SEM cells grown in RPMI1640 with unreated serum (RPMI+s) (AID 1963883); note: nearly all actives have a fitted effect of over 35% in size;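 for Viability: 100% = DMSO wells and 0% = empty wells without cells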
Summary of the method: as §1

[9] = Quantitative highthroughput screen to assess conditional lethalithy of SEM cells grown in RPMI1640 with dialyzed fetal bovine serum (RPMI+ds) (AID 1963884); note: nearly all actives have a fitted effect of over 35% in size;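 for Viability: series mostly up to about 46 µM; 100% = DMSO control wells and 0% = empty wells without cells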
Summary of the method: as §1

[10] = Quantitative highthroughput screen to assess conditional lethalithy of P12 Ichikawa cells grown in RPMI1640 with dialyzed fetal bovine serum (RPMI+ds) (AID 1963880); conditions: Potency: P12-Ichikawa viability; note: nearly all actives have a fitted effect of over 35% in size;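 for Viability: 100% = DMSO wells and 0% = empty wells on each plate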
Summary of the method: as §1
Potency is the fitted concentration of half-maximal effect.

Row | Structure (SMILES) | Potency [1] | Potency [2] | Potency [3] | Potency [4] | activity (max response) [5] | Potency [6] | Potency [7] | Potency [8] | Potency [9] | Potency [5] | Potency [10]
1 | Cc1cc(C(C)(C)C)c(O)c(C)c1CC1=NCCN1 | inactive | inactive | 8.33 µM (active) | 10.5 µM (active) | -5.66% (inactive) and -4.23% (inactive) | inactive | – | – | – | – | –
2 | Oc1ccc(-c2ccc(-c3cc(Nc4cccc(CNC5CC5)c4)n[nH]3)cc2)c(O)c1 | 0.833 µM (active) | 0.461 µM (active) | 2.35 µM (active) | 2.35 µM (active) | – | 10 µM (active) | 1.66 µM (active) | 4.69 µM (active) | 7.43 µM (active) | 25.1 µM (active) | –
3 | CC(C)n1cnc2c(NCCc3ccc(O)cc3)nc(-c3csc4ccccc34)nc21 | 14.8 µM (active) | 14.8 µM (active) | 3.72 µM (active) | 14.8 µM (active) | – | inactive | 13.2 µM (active) | 7.43 µM (active) | 5.26 µM (active) | – | 13.2 µM (active)
4 | CC(=O)OCCN1C(=O)c2c(C)nc3ccc(S(=O)(=O)N4CCOCC4)cc3c2C1=O | inactive | inactive | 2.64 µM (active) | – | -3.53% (inactive) | inactive | inactive | inactive | inactive | – | 3.32 µM (active)
5 | COc1cc2c(Nc3ccc(NC(=O)c4ccccc4)cc3)ncnc2cc1OCCCN1CCOCC1 | 1.16 µM (active) and 1.86 µM (active) | 2.06 µM (active) and 2.09 µM (active) | 3.72 µM (active) | 4.69 µM (active) | -24.4% (inactive) | 15.8 µM (active) | – | 3.72 µM (active) | 2.96 µM (active) | – | –
6 | OCCN1CCN(CCCN2c3ccccc3Sc3ccc(C(F)(F)F)cc32)CC1 | 16.8 µM (active) and 5.25 µM (active) | 26.6 µM (active) and 5.25 µM (active) | 7.43 µM (active) | 11.8 µM (active) | 8.75% (inactive) | inactive | – | – | – | – | –
7 | CCC[C@H](Nc1nc(-c2ccc(NC(=O)NCC)c(OC)c2)ncc1C)c1cccnc1 | 0.0742 µM (active) | 0.118 µM (active) | 0.0418 µM (active) | 0.0418 µM (active) | – | – | 0.0418 µM (active) | – | – | 0.224 µM (active) | 0.0418 µM (active)
8 | CN(CC(=O)N(Cc1ccc(C2CCCCC2)cc1)c1ccc(C(=O)O)c(O)c1)S(=O)(=O)c1c(F)c(F)c(F)c(F)c1F | 4.17 µM (active) | 2.63 µM (active) | 20.9 µM (active) | – | -5.17% (inactive) | – | – | 16.6 µM (active) | – | – | –
9 | CC(C)C[C@H](NC(=O)c1cc2ccccc2s1)C(=O)N1CCN(C(=O)[C@H](CO)NS(=O)(=O)c2ccc(Cl)cc2Cl)CC1 | 20.9 µM (active) | 16.6 µM (active) | inactive | – | – | 25.1 µM (active) | – | – | – | – | –
10 | Cc1cccc(Nc2nc(N[C@@H]3CCCC[C@H]3N)ncc2C(N)=O)c1 | 0.934 µM (active) | 2.63 µM (active) | 1.32 µM (active) | 3.32 µM (active) | – | 28.2 µM (active) | – | 4.18 µM (active) | 2.35 µM (active) | 25.1 µM (active) | 1.87 µM (active)
11 | Cc1cc(Nc2cc(N3CCN(C)CC3)nc(Sc3ccc(NC(=O)C4CC4)cc3)n2)n[nH]1 | 0.0461 µM (active) | 0.0291 µM (active) | 0.332 µM (active) | 0.296 µM (active) | – | 15.8 µM (active) | 0.418 µM (active) | 0.372 µM (active) | 0.332 µM (active) | – | –
12 | Nc1cccc(-c2cc3c(Oc4cccc(O)c4)ncnc3[nH]2)c1 | 1.66 µM (active) | 2.91 µM (active) and 3.32 µM (active) | 16.6 µM (active) | – | – | 8.91 µM (active) | – | – | – | 3.16 µM (active) | –
13 | NC(=O)[C@H]1CCS[C@@H]2C[C@]3(CCCN3C(=O)Cc3ccc(NC(=O)COc4ccc(Cl)cc4Cl)cc3)C(=O)N12 | 3.26 µM (active) | 2.91 µM (active) | 0.588 µM (active) | 1.17 µM (active) | – | 3.98 µM (active) | – | – | 1.86 µM (active) | – | 1.48 µM (active)
14 | COc1ccc(CCN(C)CCCOc2ccc(S(=O)(=O)c3[nH]c4ccccc4c3C(C)C)cc2)cc1OC | 7.42 µM (active) | 6.61 µM (active) | inactive | – | – | – | – | – | – | 28.2 µM (active) | –
15 | COc1ccccc1N1CCN(CC(O)COc2cccc3ccccc23)CC1 (stereo not given) | inactive | inactive | inactive | 13.2 µM (active) | -10.8% (inactive) | inactive | – | – | – | – | –
16 | CN1C(C(=O)Nc2ccccn2)=C(O)c2sccc2S1(=O)=O | 750 nM (active) and inactive | inactive | inactive | inactive | 0.0862% (inactive) and -19.6% (inactive) | inactive | inactive | – | inactive | – | –

Row | Structure (SMILES) | Potency [1] | Potency [2] | Potency [3] | Potency [4] | activity (max response) [5] | Potency [6] | Potency [7] | Potency [8] | Potency [9] | Potency [5] | Potency [10]
17 | Nc1ncnc2c1c(-c1cccc(OCc3ccccc3)c1)cn2C1CC(CN2CCC2)C1 (stereo not given) | 0.58 µM (active) | 0.92 µM (active) | inactive | inactive | – | inactive | – | – | – | – | inactive
18 | COc1ccc2cc3[n+](cc2c1OC)CCc1cc2c(cc1-3)OCO2 | 4.22 µM (active) and 1.48 µM (active) | 1.68 µM (active) and 934 nM (active) | 18.7 µM (active) | 18.7 µM (active) | – | inactive | – | 20.9 µM (active) | 18.7 µM (active) | 10.3 µM (active) and 8.91 µM (active) | –
19 | CC1=C(C(=O)Nc2cc3cn[nH]c3cc2F)C(c2ccc(Cl)cc2F)N=C(c2ccnc(Cl)c2)N1 (stereo not given) | 4.61 µM (active) | 4.61 µM (active) and 5.9 µM (active) | 20.9 µM (active) | 18.7 µM (active) | – | 25.1 µM (active) | 16.6 µM (active) | 18.7 µM (active) | 16.6 µM (active) | – | 20.9 µM (active)
20 | CNc1nccc(-c2cccnc2Oc2cc(C(=O)Nc3cccc(C(F)(F)F)c3)ccc2C)n1 | 517 nM (active) and 1.18 µM (active) | 1.3 µM (active) and 2.09 µM (active) | inactive | – | – | – | inactive | – | – | – | inactive
21 | Cc1cc(C(=O)NOCCO)c(Nc2ccc(I)cc2F)n(C)c1=O | 0.0525 µM (active) | 0.0411 µM (active) | inactive | inactive | – | inactive | 0.0662 µM (active) | inactive | 0.0074 µM (active) | – | inactive
22 | CCn1cc(-c2ccnc3[nH]c(-c4cccc(CN(C)C)c4)cc23)c(-c2ccc(NC(=O)N(C)C)cc2)n1 | 103 nM (active) and 83.3 nM (active) | 282 nM (active) and 235 nM (active) | 0.0662 µM (active) | 0.0833 µM (active) | – | 12.6 µM (active) | 0.0743 µM (active) | 0.0469 µM (active) | 0.059 µM (active) | 17.8 µM (active) | –
23 | CCc1cccc(CC)c1NC(=O)N1Cc2[nH]nc(NC(=O)c3ccc(N4CCN(C)CC4)cc3)c2C1 | 1.46 µM (active) and 1.66 µM (active) | 1.03 µM (active) and 1.05 µM (active) | 1.87 µM (active) | – | – | – | 4.18 µM (active) | 1.66 µM (active) | 1.66 µM (active) | – | –
24 | CN(C)CC[C@H](CSc1ccccc1)Nc1ccc(S(=O)(=O)NC(=O)c2ccc(N3CCN(Cc4ccccc4-c4ccc(Cl)cc4)CC3)cc2)cc1[N+](=O)[O-] | 0.148 µM (active) | 0.0332 µM (active) | 1.48 µM (active) | 2.64 µM (active) | – | 22.4 µM (active) | 0.059 µM (active) | 0.0935 µM (active) | 0.0469 µM (active) | – | 2.35 µM (active)
25 | O=C(Nc1ccc([N+](=O)[O-])cc1Cl)c1cc(Cl)ccc1O | 920 nM (active) and 934 nM (active) | 1.16 µM (active) and 742 nM (active) | 3.72 µM (active) | 2.35 µM (active) | – | 224 nM (active) and 1 µM (active) | – | 1.18 µM (active) | – | 142 nM (active) and 447 nM (active) | 2.96 µM (active)
26 | CN1CCN(CCOc2cc(OC3CCOCC3)c3c(Nc4c(Cl)ccc5c4OCO5)ncnc3c2)CC1 | 6.51 µM (active) and 5.9 µM (active) | 9.2 µM (active) and 9.34 µM (active) | 8.33 µM (active) | 29.6 µM (active) | – | 31.6 µM (active) | – | 6.62 µM (active) | 10.5 µM (active) | – | 18.7 µM (active)
27 | CN(C)CCCN1c2ccccc2CCc2ccc(Cl)cc21 | 16.6 µM (active) | 10.6 µM (active) and 14.8 µM (active) | inactive | – | – | 25.1 µM (active) | – | – | – | – | –
28 | O=C(O)C1(Cc2cccc(Nc3nccs3)n2)CCC(Oc2cccc(Cl)c2F)CC1 (stereo not given) | 0.517 µM (active) | 461 nM (active) and 468 nM (active) | 2.35 µM (active) | 2.64 µM (active) | – | – | 2.96 µM (active) | – | – | – | –
29 | C[C@H](NC(=O)C(=O)Nc1ccccc1C(C)(C)C)C(=O)N[C@@H](CC(=O)O)C(=O)COc1c(F)c(F)cc(F)c1F | 2.35 µM (active) | 1.86 µM (active) | 20.9 µM (active) | 14.8 µM (active) | – | – | 5.26 µM (active) | 5.9 µM (active) | 5.26 µM (active) | – | –
30 | CCn1c(=O)c2c(nc(C=Cc3ccc(OC)c(OC)c3)n2C)n(CC)c1=O | inactive | inactive | inactive | inactive | 1.29% (inactive) | inactive | inactive | inactive | inactive | – | inactive
31 | CN(C)CCc1c[nH]c2ccc(CS(=O)(=O)N3CCCC3)cc12 | inactive | inactive | – | inactive | -4.49% (inactive) and 5.74% (inactive) | inactive | inactive | – | 14.8 µM (active) | – | –
